We go through 38 compounds from the supplement of paper PMC10720658.

± gives the standard deviation of the averaged measurements.

The subject of the assay is AEK1 (Tb927.3.2440). The assay is described as follows: percent reduction in TR-FRET probe signal relative to DMSO control; higher = stronger displacement of ATP-site probe (binding). Particulars: 1 µM; incubation time 1 h.
For the compound `C[C@@H](N)[C@H]1CC[C@H](C(=O)Nc2ccncc2)CC1.Cl.Cl`, the “percent reduction in TR-FRET probe signal” value (“percent reduction” below) was 2.66 ± 6.8%.
`CN1CCN(c2nc(C3=C(c4c[nH]c5ccccc45)C(=O)NC3=O)c3ccccc3n2)CC1` [Sotrastaurin]: the “percent reduction” value is -7.1 ± 1.4%.
With `CNC(=O)c1cc(COc2nnc(Nc3ccc(Cl)cc3)c3ccoc23)ccn1` [Telatinib] the figure was -1.95 ± 4.8%.
With `CNCc1ccc(-c2cc(-c3nc(-c4ccc(S(=O)(=O)C(C)C)cc4)cnc3N)on2)cc1` the figure was 0.147 ± 8.7%; with `Cc1cc(N2CCOCC2)cc2[nH]c(-c3c(NC[C@@H](O)c4cccc(Cl)c4)cc[nH]c3=O)nc12`, 21.7 ± 13%; with `COc1cc2ncnc(Nc3ccc(Cl)cc3F)c2cc1OC`, 4.47 ± 2.8%.
With `C[C@H](Nc1ncnc2[nH]cnc12)c1cc2ccc(F)cc2nc1-c1ccccn1` the figure was -3.52 ± 7.7%; with `Oc1cc(O)cc(/C=C/c2ccc(O)c(O)c2)c1` [Piceatannol], 44.1 ± 8%.
With `COc1cc2c(Oc3ccc4[nH]c(C)cc4c3F)ncnc2cc1OCCCN1CCCC1` [Cediranib (AZD2171)], the “percent reduction” value was determined as 63.4 ± 7.6%.
With `CCN(C)S(=O)(=O)Nc1ccc(F)c(C(=O)c2c[nH]c3ncc(-c4cnc(C5CC5)nc4)cc23)c1F` the figure was -1.7 ± 4%; with `Cc1cc(C(C)Nc2ccccc2)c2nc(N3CCOCC3)cc(=O)n2c1` (stereo not drawn), -4.42 ± 15%; with `O=C(Cc1ccc(-c2ccc(OCCN3CCOCC3)cc2)cn1)NCc1ccccc1`, -1.26 ± 9%.
With `O=C(c1cccc(Cl)c1F)N1CCN(Cc2cccc(Nc3nccs3)n2)CC1` the figure was 6.09 ± 13%.
With `CCc1cncnc1N1CCN(Cc2nc3cc(C(F)(F)F)ccc3[nH]2)CC1` the figure was -7.37 ± 13%.
`O=c1c(-c2ccc(O)cc2)coc2cc(O)cc(O)c12` [Genistein]: the “percent reduction” value came to 23.3 ± 20%.
With `C[C@@H]1CCN(C(=O)CC#N)C[C@@H]1N(C)c1ncnc2[nH]ccc12` the figure was 5.48 ± 7.8%; with `CS(=O)(=O)O.Cc1ccc(NC(=O)c2ccc(CN3CCN(C)CC3)cc2)cc1Nc1nccc(-c2cccnc2)n1` [Imatinib Mesylate (STI571)], 7.01 ± 21%; with `CCCS(=O)(=O)Nc1ccc(F)c(C(=O)c2c[nH]c3ncc(-c4ccc(Cl)cc4)cc23)c1F` [Vemurafenib (PLX4032, RG7204)], 4.16 ± 3%.
With `Cc1c(NC(=O)OC[C@@H]2COCCN2)cn2ncnc(Nc3ccc4c(cnn4Cc4cccc(F)c4)c3)c12` the figure was -10.7 ± 4.8%; with `CN(C)Cc1cccc(N/C(=C2\C(=O)Nc3cc(C(=O)N(C)C)ccc32)c2ccccc2)c1`, -0.927 ± 9.6%; with `CC(C)(C)n1nc(-c2ccc(Cl)cc2)c2c(N)ncnc21`, -1.96 ± 9.6%.
With `C[C@@H]1CCN(C(=O)CC#N)C[C@@H]1N(C)c1ncnc2[nH]ccc12.O=C(O)CC(O)(CC(=O)O)C(=O)O` the figure was -1.47 ± 8.1%; with `O=C(Nc1ccc(OC(F)(F)F)cc1)c1sccc1NCc1ccnc2ccccc12`, -8.08 ± 5.7%.
Consider `Cl.O=C1NCCc2[nH]c(-c3ccncc3)cc21`, for which the “percent reduction” value worked out at 11.4 ± 8.5%.
With `Cc1cc(Nc2ncc(Cl)c(Nc3ccccc3S(=O)(=O)C(C)C)n2)c(OC(C)C)cc1C1CCNCC1` the figure was -7.62 ± 8.9%; with `COc1ccc(C(=O)Nc2sc3c(c2C(N)=O)CCCC3)cc1OC`, 1.85 ± 1.5%.
With `COc1cccc(-n2c(=O)[nH]c3cc(Cl)n(-c4ccc(-c5cccc(OC)c5O)cc4)c3c2=O)c1`, the “percent reduction” value is -7.49 ± 2.1%.
As for `COc1cccc(-c2cc(=O)c3ccccc3o2)c1N`, the “percent reduction” value is -1.76 ± 8%.
With `C=CC(=O)Nc1ccc2ncnc(Nc3cccc(Br)c3)c2c1` the figure was 12 ± 5.5%; with `CN(C)C/C=C/C(=O)Nc1cc2c(Nc3ccc(F)c(Cl)c3)ncnc2cc1O[C@H]1CCOC1` [Afatinib (BIBW2992)], 15.6 ± 31%; with `Cn1cc(-c2ccc3nnc(C(F)(F)c4ccc5ncccc5c4)n3n2)cn1`, -0.537 ± 18%.
With `COc1ccc(Cl)cc1NC(=O)Nc1cc(C)nc2ccccc12` the figure was -2.86 ± 7.3%; with `C1=C/COCc2cc(ccc2OCCN2CCCC2)Nc2nccc(n2)-c2cccc(c2)COC/1` [Pacritinib (SB1518)], -2.95 ± 9.1%.
On to `CS(=O)(=O)N1CCN(Cc2cc3nc(-c4cccc5[nH]ncc45)nc(N4CCOCC4)c3s2)CC1`, for which the “percent reduction” value turned out to be 4.23 ± 8.1%.
On to `Nc1cc(C(F)(F)F)c(-c2cc(N3CCOCC3)nc(N3CCOCC3)n2)cn1` [BKM120 (NVP-BKM120, Buparlisib)], for which the “percent reduction” value was 8.62 ± 16%.
As to `Cc1cc(Nc2cc(CN3CCOCC3)c3nc(C)c(Cc4ccc(Cl)cc4F)n3n2)n[nH]1`, the “percent reduction” value turned out to be 49 ± 10%.
In the case of `COc1cc2nccc(Oc3ccc(NC(=O)NC4CC4)c(Cl)c3)c2cc1C(N)=O` [Lenvatinib (E7080)], the “percent reduction” value was 1.41 ± 13%.
As to `COc1cccc2cc(-c3nc([C@H]4CC[C@H](C(=O)O)CC4)n4ncnc(N)c34)[nH]c12`, the “percent reduction” value was -0.417 ± 9.2%.
